# FUS yeast rescue – qHTS for Suppressors of FUS Proteinopathy: Primary screen using FUS-linked yeast assay; hit rate 0.24% among 390,000; AID 1347120, 2019; S. cerevisiae FUS-expressing, growth rescue, OD600, 24 h; Potency, µM (highest dose often 76.6 µM), hits mostly activators;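 note: plate controls were DMSO vehicle for no effect and reference control for full effect; nearly all actives have a fitted effect of over 55% in size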
#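 Compound concentration series was pinned onto galactose-induced FUS-expressing yeast seeded at OD 0.005. Plates sat 24hr at 30C; absorbance at 600 nm gave growth. DMSO served as background control.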
# TDP-43 yeast inh – qHTS of TDP-43 Inhibitors | TDP-43 expressing yeast growth rescue, BacTiter-Glo, 24 h | Potency, µM (highest dose often 46.1 µM), for inactives: at the top dose growth rescue (activation), most hits filed as activators | hit rate 1.8% among 410,000; note: % of control where 0% means no effect; nearly all actives have a fitted effect of over 50% in size
#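 Luminescence from BacTiter-Glo reports growth of TDP-43-expressing yeast after 24 hr at 30 deg C with compound. Cells were raffinose-pregrown to mid-log, then seeded in galactose medium at OD600=0.02.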
# aSyn rescue – qHTS of alpha-syn Inhibitors. Yeast expressing alpha-synuclein, growth rescue, BacTiter-Glo, 24 h. Potency, µM (titrated, usually from 46.1 µM), for inactives: at the highest dose growth rescue (activation), actives largely listed as activators. hit rate 0.14% among 370,000. AID 652106, 2013; note: % of control where 0% means no effect; nearly all actives have a fitted effect of over 65% in size
#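 Rescue of yeast growth: cells expressing toxic alpha-synuclein, induced in galactose at OD600 0.02, incubated with compound 24 h at 30 C. ATP luminescence quantified growth; inhibitors of toxicity appear as activators.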
# Abeta rescue – qHTS for compounds that reverse cellular toxicity of Amyloid beta (A-beta) peptide in yeast: Primary Screen; AID 1347071, 2019; hit rate 0.063% among 410,000; Potency, µM (highest dose often 46.1 µM), actives largely listed as activators; yeast expressing A-beta42, growth rescue, OD600, 48 h; response scale: 0% DMSO, 100% iron-clioquinol control; note: nearly all actives have a fitted effect of over 55% in size
#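 Growth rescue measured by 600 nm absorbance after 48 h yeast culture at 30 C with compound. Values normalized between DMSO and an equimolar ferric chloride plus clioquinol control.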
# Numbers without * were called inactive; i = inactive; u = inconclusive; x = not tested or not shown; ! = a repeat was not active; [ ] = remark or other dose. Compounds with a hit are over-represented: about 2.1% of the library has one in this group of screens. Calls come from the whole dose curve; as a rule, active = well fitted curve in the direction sought with a large enough effect; inconclusive = small, poorly fitted or top-dose-only effect, or another doubt; inactive = no such curve, though single readings can be large; an effect the other way counts as inactive or inconclusive. Potency is the fitted concentration of half-maximal effect.
SMILES,FUS yeast rescue,TDP-43 yeast inh,aSyn rescue,Abeta rescue
COc1ccc([C@@H]2[C@@H]3C(=O)N(C(C)(C)C)C(=O)[C@@H]3[C@]3(Cc4ccccc4)C(=O)N(c4ccccc4)C(=O)N23)cc1,i,15%,0%,i
COC(=O)[C@]12CCCCC=C1N(CCC1=CCCCC1)C(=O)[C@H](CC(=O)NCc1ccccc1)C2,i,35µM*,22%,i
N#CCC[C@@H]1CC[C@]2(CCCN(C(=O)C3CCCCC3)C2)O1,i,x,x,x
COc1cc(/C=C/c2ccc3ccccc3n2)cc(OC)c1OC,x,x,-24%,x
Fc1ccc(-c2nc3ccc(Br)cn3c2Cc2cccc(Cl)c2)cc1,i,35µM*,4%,i
Nc1ncnc2c1ncn2[C@H]1CC[C@@H](CO)O1,i,13µM*,-7%,i
O=C1CC(N2CCN(c3ccccc3Cl)CC2)C(=O)N1c1cccc(F)c1 (configuration not stated),i,13µM*,0%,i
Nc1[nH]c2cc(Cl)ccc2c1C(=O)N1CCOCC1,i,x,x,x
Cc1cc(SCC2=NNC(=O)C2)c(Cl)cc1Cl,35µM*,u,6%,i
O=C(COC(=O)c1cc(-c2ccccc2)nc2ccccc12)NC1CC1,u,35µM*,-1%[1.84 µM],i
CCCCn1c(SCC(=O)c2ccccc2)nc2sc3c(c2c1=O)CCCC3,i,17%,x,i
c1ccc(CCCc2nc(-c3cccnc3)no2)cc1,i,8.9µM*,3%,i
CCc1ccc(NC(=O)Cn2ccn(-c3ccc(C)c(C)c3)c(=O)c2=O)cc1,i,7%,x,i
COCCNc1nc(NCc2cccc(Cl)c2)c2cnn(C)c2n1,i,12%,x,i
Cc1cc(-c2ccco2)c(C#N)c2nc3ccccc3n12,i,4µM*,0.56µM*,i
O=C(Nc1ccccc1Cl)C1CCCN(c2ncnc3c2nc2n3CCCCC2)C1 (configuration not stated),i,14µM*,4%,i
CNc1cc(C(=O)O)nc2ccccc12,x,x,7%,x
CCC(C)Nc1nc(-c2cccc(OC)c2O)nc2ccccc12 (configuration not stated),i,11µM*,-9%,i
C#CCOCCOCCOCCNc1nc(N2CCN(C(=O)CCCCCCCCCCNC(=O)[C@@H](CCSC)n3cc(CCO)nn3)CC2)nc(N2CCN(C(=O)CCCCCCCCCCNC(=O)[C@H]([C@@H](C)CC)n3cc(CCCCN=C(N)N)nn3)CC2)n1,8.9µM*,5%,-64%,i
CCSC1=NC2(CCCCC2)Nc2sc3c(c21)CCCC3,35µM*,29%,3%,i
O=C(c1c(F)cccc1F)N1CCC(Oc2cccnc2)CC1,i,x,x,x
CCCC/C=C1/[C@@H](CC)N(Cc2ccc(OC)cc2OC)C2=N[C@H](c3ccccc3)CC(=O)N21,i,x,x,x
O=C(CSc1nc2ccccc2[nH]1)NN=Cc1ccccc1C(=O)O,i,x,x,x
O=c1c2ccccc2sc2nc(C3CCCCC3)n(Cc3ccco3)c(=O)c12,i,-11%,7%,i
O=C(N/N=C/c1ccccn1)c1sc2ccccc2c1Cl,i,u,3.2µM*,u
SMILES,FUS yeast rescue,TDP-43 yeast inh,aSyn rescue,Abeta rescue
CCOC(=O)c1c(C)oc2cc(Br)c(O)c(Br)c12,i,13µM*,4%,i
CCc1ccc2[nH]c(=O)c(C3C(C#N)=C(N)Oc4c3ccc3cccnc43)cc2c1 (configuration not stated),25µM*,4%,8%,i
c1cncc(-c2nc(-c3cccs3)cs2)c1,i,10%,2%,i
O=c1cc(-c2ccccc2)n(S(=O)(=O)c2ccc3ccccc3c2)o1,i,u,20µM*,i
O=C(CC1CC2CCC1C2)Nc1nc(-c2ccccn2)cs1 (configuration not stated),i,18µM*,25µM*,14µM*
COc1cccc(C(=O)N(CCN2CCOCC2)Cc2ccc(OC)c(OC)c2)c1,i,x,x,x
Cc1ccc(S(=O)(=O)C(CNC(=O)c2ccc(C(F)(F)F)cc2)c2ccco2)cc1 (configuration not stated),u,-22%,x,i
O=C(CCc1ccccc1)N[C@H]1[C@H](O)CCC[C@@]12C(=O)N(Cc1ccccc1)c1ccc(-c3ccccc3)cc12,i,x,x,x
Cc1ccccc1CN1CCCCC(NC(=O)C2CCC2)C1=O (configuration not stated),i,x,x,x
Cc1ccc(Cc2c(C3CCCCC3)nc3cc(C)c(Br)c(C)n23)cc1,i,7%,-1%,i
O=C(NCCc1ccc(F)cc1)c1cc2ccccn2n1,i,x,x,x
C#CCN1CC(N(C)CCOC(=O)CCCc2ccccc2)CS1(=O)=O (configuration not stated),i,x,x,x
Cc1nc(S(=O)(=O)N2CCOCC2)c(C#N)c(C)c1Cl,i,13µM*,4%,i
COc1ccc(S(=O)(=O)Nc2ccc3oc4c(c3c2)CCCC4)cc1,i,35µM*,x,i
CC(C)(C)c1ccc(NC(=S)NCc2cccs2)cc1,i,13µM*,-9%,i
CCCCN1C(=O)N2Cc3ccc(C)cc3C2CS1(=O)=O (configuration not stated),i,x,x,x
Cc1cccc(C(=O)Nc2ccc(C(=O)OCc3cc(=O)n4nc(CC(C)C)sc4n3)cc2)c1,i,8%,x,i
O=C(Nc1cc(Cl)cc(Cl)c1)c1ccc(F)c(S(=O)(=O)NCc2ccccc2Cl)c1,i,13%,x,i
OC(c1ccc(F)cc1)c1nc(-c2ccncc2)cs1 (configuration not stated),i,9%,0%,i
COc1ccccc1NC(=O)CSc1nccc(-c2ccco2)n1,i,16µM*,27%,i
Cc1ccc(C(=O)c2cccc(N)c2)cc1C,i,3%,8%,i
Cc1nn(-c2ccccc2)c(C)c1C(=O)Oc1ccccc1,i,u,-12%,i
COc1ccc(-c2[nH]c(-c3ccc4c(c3)OCO4)nc2-c2ccccc2)cc1,u,16µM*,-18%,i
CC(O/N=C(\N)c1ccccc1)C(=O)Nc1cccc(C(F)(F)F)c1 (configuration not stated),i,13µM*,-8%,i
CCC[C@H]1[C@@H](NC(=O)C#Cc2ccccc2)CC[C@@]23CCCN2C(=O)CCC[C@@H]13,i,x,x,x
SMILES,FUS yeast rescue,TDP-43 yeast inh,aSyn rescue,Abeta rescue
CCCSc1nnc(Sc2nnnn2-c2ccccc2)s1,i,18µM*,0%,i
CCC(Oc1ccc(F)cc1)C(=O)Nc1nc(-c2ccc(F)cc2)ns1 (configuration not stated),i,u,x,i
COc1ccc(-c2csc(Nc3cccc(C)n3)n2)cc1,i,18µM*,-27%,i
COc1ccc(Cl)cc1NC(=S)NCCc1ccc(S(N)(=O)=O)cc1,i,-5%[9.22 µM],-5%,i
CCC(=O)N1N=C(c2cccs2)CC1c1ccc(C)cc1 (configuration not stated),i,20µM*,16%,i
CCOC(=O)/C=C1\SCC(=O)N1CCOc1cccc(Br)c1,i,16µM*,0%,i
COc1ccccc1NC(=O)COc1ccc(-c2nn(C)c(=O)c3ccccc23)cc1,i,22µM*!,0%,i

# High-throughput results: PubChem BioAssay, National Center for Advancing Translational Sciences (NCATS)
